Compound activity from PubChem.
Glyco luc inh – blocks N-linked glycosylation in D54 reporter cells; D54 ERlucT glycosylation luciferase reporter, 24 h; percent of 100 nM tunicamycin response; reporter increase, % at 12.5 µM; 0.23% of 360,000 active; AID 588692;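 active = mean luciferase reporter signal, scaled so untreated is 0 and the glycosylation-blocking control 100, at or above a set limit in every replicate; inconclusive = mean reaches the limit but not every replicate does; inactive = mean below the limit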;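 also: luciferase carries N-glycosylation sites so blocking glycosylation raises the light; 0% = median of neutral control wells and 100% = median of 100 nM tunicamycin wells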
Rtt109 HAT inh – C. albicans Rtt109 histone acetyltransferase inhibition; Q5AAJ8; purified Rtt109/Vps75, ThioGlo CoA-SH fluorescence, 4 h; inhibition, % at 34.9 µM; 0.16% of 330,000 active; AID 540336;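 active = inhibition of at least 50% in every replicate; inconclusive = best replicate reaches 50% inhibition but some replicates fall short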
Target sequence (Q5AAJ8 whole entry, looked up): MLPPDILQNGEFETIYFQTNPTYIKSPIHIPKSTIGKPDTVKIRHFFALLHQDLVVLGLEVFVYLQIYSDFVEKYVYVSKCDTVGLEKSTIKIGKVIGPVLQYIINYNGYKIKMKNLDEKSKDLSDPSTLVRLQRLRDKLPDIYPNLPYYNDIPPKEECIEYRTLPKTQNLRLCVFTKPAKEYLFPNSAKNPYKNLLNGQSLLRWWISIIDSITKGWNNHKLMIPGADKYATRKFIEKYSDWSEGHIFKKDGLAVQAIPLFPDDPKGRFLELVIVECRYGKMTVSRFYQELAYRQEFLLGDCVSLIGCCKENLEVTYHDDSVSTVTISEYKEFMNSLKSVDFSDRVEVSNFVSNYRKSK
PglD DTNB – PglD (C. jejuni) enzyme inhibition; inhibition, % at 12.5 µM; AID 602405; 0.098% of 360,000 active; purified PglD enzyme, DTNB colorimetric CoA detection; in the data active = inhibition above about 16%, passing the limit was not always enough; inconclusive = no clear call, values can overlap the other calls
DENV2 CPE rescue – inhibitors of DENV2 cytopathic effect; AID 651640; 1.7% of 350,000 active; CPE inhibition, % at 9.99 µM; DENV2-infected cells, cytopathic effect rescue, plate reader; in the data active = CPE inhibition above about 20%, passing the limit was not always enough; inconclusive = no clear call, values can overlap the other calls; tested in BHK-21 cells;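 also: 0% = median of neutral control wells and 100% = median of positive control wells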
Numbers without * were called inactive; ? = inconclusive; nt = no result given. Many of the other results were omitted from the sample, so hits are more common in it than they were.

SMILES	Glyco luc inh	Rtt109 HAT inh	PglD DTNB	DENV2 CPE rescue
CCCN1[C@@H]2Cn3c(cccc3=O)[C@H]1[C@@H](C(=O)Nc1ccccc1)[C@@H]2CO	nt	nt	0.9	1.0
Cc1noc(C)c1S(=O)(=O)Nc1ccc2c(c1)C(=O)N([C@H](C)CO)C[C@H](C)[C@H](CN(C)C(=O)C1CCCCC1)OCCCC[C@@H](C)O2	nt	nt	-0.8	46.8*
CO[C@H]1CN(C)C(=O)c2cc(NS(=O)(=O)c3cccc(C)c3)ccc2OC[C@@H](C)NC[C@@H]1C	nt	nt	-0.8	7.1
O=C(Cc1ccccc1)N1CC2(C1)[C@H](c1ccccc1)[C@@H](CO)N2S(=O)(=O)Cc1ccccc1	nt	nt	nt	33.4*
CCOc1cc(-c2cc(-c3ccc(N)cc3)nc(N)c2C#N)ccc1O	6.6	-9.4	-3.1	nt
CCN(CC)S(=O)(=O)c1ccc(NC(=O)COC(=O)CNC(=O)C2CCCCC2)cc1	-1.0	0.8	-2.7	62.6*
CSCCC(N=C1NS(=O)(=O)c2ccccc21)C(=O)NCCc1ccccc1 (centres undefined)	1.0	0.6	1.1	58.5*
C[C@H](CO)N1C[C@H](C)[C@@H](CN(C)S(C)(=O)=O)Oc2ccc(NC(=O)Cc3ccccc3)cc2CC1=O	nt	nt	0.8	23.1*
C[C@H]1CN([C@@H](C)CO)C(=O)c2ccccc2-c2ccccc2CO[C@H]1CN(C)Cc1cccc(C(=O)O)c1	nt	nt	3.6	-3.6
Cc1noc(C)c1S(=O)(=O)Nc1ccc2c(c1)C(=O)N([C@H](C)CO)C[C@H](C)[C@@H](CN(C)C(=O)NC(C)C)OCCCC[C@H](C)O2	nt	nt	2.4	24.3*
O=C(NCC[C@@H]1CC[C@@H](NS(=O)(=O)c2ccc(Cl)cc2)[C@@H](CO)O1)Nc1ccc(F)cc1	nt	nt	nt	33.3*
CCC(=O)N1CC2(C1)[C@H](c1ccccc1)[C@H](CO)N2C(=O)c1cccnc1	nt	nt	nt	23.9*
COc1ccc(S(=O)(=O)N(C)C[C@@H]2Oc3ccc(NC(=O)Nc4ccc(F)cc4)cc3CC(=O)N([C@@H](C)CO)C[C@@H]2C)cc1	nt	nt	-3.7	-6.6
COc1ccc(S(=O)(=O)N(C)C[C@@H]2Oc3c(NC(=O)CCCCCC(=O)Nc4ccccc4N)cccc3C(=O)N([C@H](C)CO)C[C@H]2C)cc1	nt	nt	nt	32.1*
COc1ccc(CN(C)C[C@H]2Oc3ccc(NC(=O)Nc4ccccc4)cc3CC(=O)N([C@H](C)CO)C[C@H]2C)cc1	nt	nt	-3.1	10.6
CC(C)(C)NC(=O)CON=C1c2ccccc2-c2ccccc21	-8.3	-5.2	-0.4	-3.3
O=S(=O)(c1cccc(F)c1)N1CC[C@@H]2[C@H](CO)Nc3ccc(C#Cc4ccccc4F)cc3[C@@H]21	nt	nt	-1.7	23.7*
O=C(N[C@@H]1CC[C@H](CCNC(=O)C2CCOCC2)O[C@@H]1CO)c1ccncc1	nt	nt	4.8	2.1
C=CCOc1ccc(/C(O)=C2\C(=O)C(=O)N(CCOC)C2c2cccnc2)cc1 (centres undefined)	-0.1	60.0*	1.7	nt
O=C(C[C@@H]1C[C@H]2c3cc(NC(=O)C4CCOCC4)ccc3O[C@H]2[C@H](CO)O1)NCC1CC1	nt	nt	-3.1	9.8
O=C(Nc1ccccc1)N1C[C@H]2[C@@H](c3ccccc31)[C@H](CO)N2Cc1ccccc1	nt	nt	3.6	56.9*
CCCOc1ccc(/C=N/NC(=O)CN2CCCCC2)cc1OCC	0.2	12.4	1.7	0.1
COC(=O)c1ccccc1-c1ccc(C(c2c(C)[nH][nH]c2=O)c2c(C)[nH][nH]c2=O)o1	29.5*	0.3	nt	-4.9
C[C@@H]1CN([C@H](C)CO)C(=O)Cc2cc(NC(=O)Cc3ccccc3)ccc2O[C@@H]1CN(C)C(=O)Nc1ccc2c(c1)OCO2	nt	nt	7.7	27.8*
COc1ccccc1C(=O)N1CCN(Cc2c[nH]c3ccccc23)CC1	-4.6	1.7	1.1	-1.8
SMILES	Glyco luc inh	Rtt109 HAT inh	PglD DTNB	DENV2 CPE rescue
CO[C@@H]1CN(C)C(=O)c2ccc(NC(=O)C3CCOCC3)cc2OC[C@@H](C)N(CC2CCCCC2)C[C@H]1C	nt	nt	-0.1	53.7*
C[C@@H]1CCCCO[C@@H](CN(C)CC2CCCCC2)[C@H](C)CN([C@H](C)CO)C(=O)c2cc(NC(=O)Nc3cccc4ccccc34)ccc2O1	nt	nt	10.2	118.1*
OC[C@@H]1[C@H](c2ccc(-c3ccc(F)cc3)cc2)[C@H]2CN(Cc3ccccn3)CCCCN12	nt	nt	-0.9	32.7*
Cc1cccc(S(=O)(=O)N[C@H]2CC[C@H](CCNC(=O)Nc3cc(F)ccc3F)O[C@@H]2CO)c1	nt	nt	1.9	-3.2
CN(C)C(=O)c1cccc(-c2ccc([C@@H]3[C@@H](C#N)N(C(=O)C4CCC4)[C@@H]3CO)cc2)c1	nt	nt	-2.8	25.9*
CO[C@H]1CN(C)C(=O)c2cc(NC(=O)Cc3ccccc3)ccc2OC[C@@H](C)N(C(C)=O)C[C@@H]1C	nt	nt	1.9	4.4
O=C(Nc1nc(-c2ccc(-c3ccccc3)cc2)cs1)C1=COCCO1	-2.5	-1.4	nt	nt
COCC(=O)N1[C@H](CO)[C@@H](c2ccc(-c3cccc(OC)c3)cc2)C12CN(C(C)=O)C2	nt	nt	nt	28.0*
CC1(C#N)c2ccccc2C(Br)=CN1C(=O)c1ccccc1 (centres undefined)	0.3	2.8	-1.4	30.9*
COc1ccccc1-c1ccc2c(c1)O[C@@H](CN(C)C(=O)c1cccnc1)[C@@H](C)CN([C@@H](C)CO)S2(=O)=O	nt	nt	2.5	nt
COc1ccccc1C=CC(=O)C=Cc1ccccc1OC	18.3	6.0	0.4	0.1
Cn1c2ccccc2c2ccc3c(c21)C(=O)C=CC3=O	?	-0.7	nt	11.6
COc1c(Br)cc(Br)cc1/C=N/NC(=O)c1ccncc1	2.1	-2.4	nt	-3.9
Cc1cc(N)c2cc(NC(=O)/C=C/c3ccccc3Cl)ccc2n1	-21.8	89.6*	-3.8	nt
C[C@@H]1CN([C@@H](C)CO)C(=O)c2ccccc2-c2ccccc2CO[C@H]1CN(C)S(=O)(=O)c1ccc(C#N)cc1	nt	nt	1.5	?
CCOC(=O)c1c(CSC(=N)N)n(-c2ccc(C)cc2)c2cc(Br)c(OC(C)=O)cc12	-8.7	3.4	-1.1	nt
CN1C(C(=O)NCCc2cccs2)CC2Cn3c(nc4cc(Cl)c(Cl)cc43)C21 (centres undefined)	3.0	-2.9	-0.6	79.7*
Cc1ccc(C)c(OCC(O)CN2CCN(CCN3C(=O)c4cccc5cccc(c45)C3=O)CC2)c1 (centres undefined)	57.0*	5.0	nt	-1.4
Cn1cnc(S(=O)(=O)N[C@@H]2C=C[C@@H](CC(=O)N3CCN(c4ccccc4)CC3)O[C@H]2CO)c1	nt	nt	-0.6	12.5
COc1ccc(C#Cc2ccc3c(c2)O[C@@H](CN(C)C(C)=O)[C@@H](C)CN([C@H](C)CO)S3(=O)=O)cc1	nt	nt	4.9	10.8
C=CCn1c(C)nnc1SCC(=O)NC1CCCCC1	2.5	27.6	-4.8	-11.8
O=C(OCc1c(F)cccc1Cl)c1cc([N+](=O)[O-])ccc1N1CCOCC1	-6.3	-2.5	6.1	67.8*
